Laboratory results taken from the supplement of paper PMC6555819.

System: PPARg:RXRa IVT, anti-PPARg (NR concentration 270 nM, RXRa partner concentration 90 nM)
Experiment: PBM binding z-score (relative to random genomic background probes); higher = stronger binding; sequences stand for … in GC…GCGATTGACAGCGTAGAATGAAGG
In short: (§1)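 Custom Agilent 4×180K protein-binding microarrays carried double-stranded probes. Their 34-nt variable regions held direct-repeat seeds, single-nucleotide variants, half-site ablations and random human genomic background sequences. Arrays were incubated 1 h with ligand-free nuclear receptor dimers in PBS pH 7.4, 2% milk, 0.02% Triton X-100, 1 mM DTT, 0.2 mg/mL BSA and 0.4 mg/ml salmon testes DNA. Antibodies against each partner (one per run) detected binding, and scanned fluorescence was regression-normalized. Binding z-scores use random background probes as reference.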

| Sequence | PBM binding z-score |
| --- | --- |
| ATCTCTAGGTAACAAGTTCAGTGAAAGAGAGGAC | 3.2 |
| CGTCCAAGGTCAAACGTCAGTGAAGAGATGACGG | 4.1 |
| AGTCACAGTTCAGGACGAGGTAACGTAAAGCACG | 0.996 |
| ACAGACAGGTGAGTGAAGGTAGCTCAGCTGGACG | 0.62 |
| TTACCAAGGTGAAAGGTCGTTGGTGCACGCCTTG | 5.34 |
| GCTGCTAGGTCAACTCATGGTCAGCTAAAGCTCG | 4.36 |
| CGCACTAGGTCAAGGACAGTGAATCTCCGCACGC | 7.89 |
| CCAACTAGGTCATCCAGGACAGTGAATACATTGA | 7.53 |
| GCATATAGGTAGTACAAGGTGAAAGTCCGATTGT | 1.04 |
| GTGCCAAGGTGAATAGGTCGTTGATGAGTAGGCG | 2.66 |
| CGTCCAAGGTCAATGCTATGTCAGTGAAAGCATT | 3.43 |
| CGTCCAAGGTCTATGCTAGGTCAGTGAAAGCATT | 0.505 |
| CGAACGAGGGCATGAGTTGATAGAAAATGCCGAT | 1.89 |
| CGTCCAAGGTGAAAGGTCAGTGAAGAGATGACGG | 5.2 |
| CAAACTATGTCACAGAGGTCAAAGTCCGTGCGTA | 5.55 |
| TCTTGAAGATCAAAGGTTAAGAAAGCCGAAGCCT | 1.72 |
| TTACCAAGGTGATAGGTCGTTGATGCACGCCTTG | 2.82 |
| TCTGCTTGGTCAGTTGGTCAGCTAACGAGCTGCC | 0.646 |

System: PPARg DBDmut:RXRa IVT, anti-PPARg (DBD mutation: PPARg1 K132A/R137A, NR concentration 270 nM, RXRa partner concentration 90 nM)
Experiment: as above
In short: as §1

| Sequence | PBM binding z-score |
| --- | --- |
| TCATATAGGTAACCAGGTGAAAGTCCGTAAGTTA | 0.0685 |
| TGAATGAGGCTATAAGATCAGGGAACGTTGCAAA | 0.314 |
| CCGACTGGGCCAAGGTTACCATAACGCACAGCCA | 0.193 |
| AGAATGAGGTTATTAAGGTCAGGGAATTGCGGTC | 1.61 |
| CCTTACGAGTCACGAGGTTATAGCACGACGAGCG | 0.557 |
| GCTATTAGTTGAAAGGGCCACCGAATGATTCTCG | 0.0939 |
| GCTATTAGTTGAAAGGGCAACCGCATGATTCTCG | -0.261 |
| CCTGCTTGGTCATGGTCAGCTAATCTACAGTATG | -1.17 |
| CAAACTAGGTCACAGAGTTCAAAGTCCGTGCGTA | 5.41 |
| CGTCAAAGTTCACGGTAACGTAACAGAAAGCAGC | 0.983 |
| ATCTCTAGGTAAAGATAATTCAGTGAATGCAAAT | 1.06 |
| GGAACAAGGGCATTCGAGTTGATAGCATGGCGAT | -0.248 |
| CCTACTGGGGCATAAGGTTACCATAAGCCAGCCC | 0.0293 |
| GATACAGGGTCAAGGCCAGAGCACGCGTATTGAT | 0.585 |
| CCTAGTTGGTCAAGGTCACTCACGCTATAGGTAC | 0.496 |
| TAGCCTGGGTCATTGGGCCAGTATAGTACGCATC | 0.337 |
| ATCTCTAGTTAAAAGTTCAGTGAATCCCGAGGAT | 0.853 |
| TCTGCTAGGTCAGTGGGTCAGCTAACGAGCTGCC | 0.364 |
| CCTTACGGGTCACGAGGTTTTAGCACGACGAGCG | 0.0926 |
| GCTTACGGGTCAAAGGCTATAGCATGAATAGAAT | 0.463 |

| Sequence | PBM binding z-score |
| --- | --- |
| AGAATGAGGTTATTAAGTTCAGGGAATTGCGGTC | 1.24 |
| ACAGACAGGTGATGAAGGTAACTCCGGCTATCAT | 0.468 |
| ATCTCTAGGTAACAAGTTCAGTGAAAGAGAGGAC | 1.03 |
| CGTCCAAGGTCAAACGTCAGTGAAGAGATGACGG | 0.591 |
| AGTCACAGTTCAGGACGAGGTAACGTAAAGCACG | 0.513 |
| ACAGACAGGTGAGTGAAGGTAGCTCAGCTGGACG | -0.147 |
| TTACCAAGGTGAAAGGTCGTTGGTGCACGCCTTG | 0.205 |
| GCTGCTAGGTCAACTCATGGTCAGCTAAAGCTCG | -0.224 |
| CGCACTAGGTCAAGGACAGTGAATCTCCGCACGC | 1.21 |
| CCAACTAGGTCATCCAGGACAGTGAATACATTGA | 1.61 |
| GCATATAGGTAGTACAAGGTGAAAGTCCGATTGT | 0.664 |
| GTGCCAAGGTGAATAGGTCGTTGATGAGTAGGCG | 0.113 |
| CGTCCAAGGTCAATGCTATGTCAGTGAAAGCATT | -0.154 |
| CGTCCAAGGTCTATGCTAGGTCAGTGAAAGCATT | -1.49 |
| CGAACGAGGGCATGAGTTGATAGAAAATGCCGAT | -0.343 |
| CGTCCAAGGTGAAAGGTCAGTGAAGAGATGACGG | -0.368 |
| CAAACTATGTCACAGAGGTCAAAGTCCGTGCGTA | 0.905 |
| TCTTGAAGATCAAAGGTTAAGAAAGCCGAAGCCT | 0.267 |
| TTACCAAGGTGATAGGTCGTTGATGCACGCCTTG | 0.428 |
| TCTGCTTGGTCAGTTGGTCAGCTAACGAGCTGCC | -0.341 |

System: PPARg DBDmut IVT, anti-PPARg (DBD mutation: PPARg1 K132A/R137A, NR concentration 270 nM)
Experiment: as above
In short: as §1

| Sequence | PBM binding z-score |
| --- | --- |
| TCATATAGGTAACCAGGTGAAAGTCCGTAAGTTA | 0.802 |
| TGAATGAGGCTATAAGATCAGGGAACGTTGCAAA | 0.0126 |
| CCGACTGGGCCAAGGTTACCATAACGCACAGCCA | -0.788 |
| AGAATGAGGTTATTAAGGTCAGGGAATTGCGGTC | 0.235 |
| CCTTACGAGTCACGAGGTTATAGCACGACGAGCG | 0.13 |
| GCTATTAGTTGAAAGGGCCACCGAATGATTCTCG | -0.248 |
| GCTATTAGTTGAAAGGGCAACCGCATGATTCTCG | -0.166 |
| CCTGCTTGGTCATGGTCAGCTAATCTACAGTATG | -0.614 |
| CAAACTAGGTCACAGAGTTCAAAGTCCGTGCGTA | 5.72 |
| CGTCAAAGTTCACGGTAACGTAACAGAAAGCAGC | 0.91 |
| ATCTCTAGGTAAAGATAATTCAGTGAATGCAAAT | 1.29 |
| GGAACAAGGGCATTCGAGTTGATAGCATGGCGAT | -0.286 |
| CCTACTGGGGCATAAGGTTACCATAAGCCAGCCC | -0.184 |
| GATACAGGGTCAAGGCCAGAGCACGCGTATTGAT | 0.0811 |
| CCTAGTTGGTCAAGGTCACTCACGCTATAGGTAC | 1.05 |
| TAGCCTGGGTCATTGGGCCAGTATAGTACGCATC | -0.475 |
| ATCTCTAGTTAAAAGTTCAGTGAATCCCGAGGAT | 1.16 |
| TCTGCTAGGTCAGTGGGTCAGCTAACGAGCTGCC | -0.282 |
| CCTTACGGGTCACGAGGTTTTAGCACGACGAGCG | 0.246 |
| GCTTACGGGTCAAAGGCTATAGCATGAATAGAAT | 0.898 |

| Sequence | PBM binding z-score |
| --- | --- |
| AGAATGAGGTTATTAAGTTCAGGGAATTGCGGTC | 0.465 |
| ACAGACAGGTGATGAAGGTAACTCCGGCTATCAT | 0.294 |
| ATCTCTAGGTAACAAGTTCAGTGAAAGAGAGGAC | 1.64 |
| CGTCCAAGGTCAAACGTCAGTGAAGAGATGACGG | -0.466 |
| AGTCACAGTTCAGGACGAGGTAACGTAAAGCACG | 0.376 |
| ACAGACAGGTGAGTGAAGGTAGCTCAGCTGGACG | -1.08 |
| TTACCAAGGTGAAAGGTCGTTGGTGCACGCCTTG | 0.977 |
| GCTGCTAGGTCAACTCATGGTCAGCTAAAGCTCG | 0.163 |
| CGCACTAGGTCAAGGACAGTGAATCTCCGCACGC | 0.566 |
| CCAACTAGGTCATCCAGGACAGTGAATACATTGA | 1.62 |
| GCATATAGGTAGTACAAGGTGAAAGTCCGATTGT | 0.977 |
| GTGCCAAGGTGAATAGGTCGTTGATGAGTAGGCG | -0.755 |
| CGTCCAAGGTCAATGCTATGTCAGTGAAAGCATT | 0.266 |
| CGTCCAAGGTCTATGCTAGGTCAGTGAAAGCATT | -0.699 |
| CGAACGAGGGCATGAGTTGATAGAAAATGCCGAT | -0.182 |
| CGTCCAAGGTGAAAGGTCAGTGAAGAGATGACGG | -0.702 |
| CAAACTATGTCACAGAGGTCAAAGTCCGTGCGTA | 0.872 |
| TCTTGAAGATCAAAGGTTAAGAAAGCCGAAGCCT | 0.871 |
| TTACCAAGGTGATAGGTCGTTGATGCACGCCTTG | 0.413 |
| TCTGCTTGGTCAGTTGGTCAGCTAACGAGCTGCC | 0.287 |
